Measurements reported in the supplement of paper PMC11732987, “Enantioselective OTUD7B fragment discovery through chemoproteomics screening and high-throughput optimisation” (Communications Chemistry, 2025).

Legend:
Assay in all cases: log2 ratio of Biotin-Ahx-Ub-VS probe labelling (fragment/DMSO); higher = less target engagement (more negative = stronger competition), active = hit call of the paper (q ≤ 0.05, log2 ratio ≤ -1)
Conditions in all cases: compound concentration: 200 uM; treatment time: 3 h
[1] = target: T1, USP42 (UniProt Q9H9J4)
T1 sequence (whole entry): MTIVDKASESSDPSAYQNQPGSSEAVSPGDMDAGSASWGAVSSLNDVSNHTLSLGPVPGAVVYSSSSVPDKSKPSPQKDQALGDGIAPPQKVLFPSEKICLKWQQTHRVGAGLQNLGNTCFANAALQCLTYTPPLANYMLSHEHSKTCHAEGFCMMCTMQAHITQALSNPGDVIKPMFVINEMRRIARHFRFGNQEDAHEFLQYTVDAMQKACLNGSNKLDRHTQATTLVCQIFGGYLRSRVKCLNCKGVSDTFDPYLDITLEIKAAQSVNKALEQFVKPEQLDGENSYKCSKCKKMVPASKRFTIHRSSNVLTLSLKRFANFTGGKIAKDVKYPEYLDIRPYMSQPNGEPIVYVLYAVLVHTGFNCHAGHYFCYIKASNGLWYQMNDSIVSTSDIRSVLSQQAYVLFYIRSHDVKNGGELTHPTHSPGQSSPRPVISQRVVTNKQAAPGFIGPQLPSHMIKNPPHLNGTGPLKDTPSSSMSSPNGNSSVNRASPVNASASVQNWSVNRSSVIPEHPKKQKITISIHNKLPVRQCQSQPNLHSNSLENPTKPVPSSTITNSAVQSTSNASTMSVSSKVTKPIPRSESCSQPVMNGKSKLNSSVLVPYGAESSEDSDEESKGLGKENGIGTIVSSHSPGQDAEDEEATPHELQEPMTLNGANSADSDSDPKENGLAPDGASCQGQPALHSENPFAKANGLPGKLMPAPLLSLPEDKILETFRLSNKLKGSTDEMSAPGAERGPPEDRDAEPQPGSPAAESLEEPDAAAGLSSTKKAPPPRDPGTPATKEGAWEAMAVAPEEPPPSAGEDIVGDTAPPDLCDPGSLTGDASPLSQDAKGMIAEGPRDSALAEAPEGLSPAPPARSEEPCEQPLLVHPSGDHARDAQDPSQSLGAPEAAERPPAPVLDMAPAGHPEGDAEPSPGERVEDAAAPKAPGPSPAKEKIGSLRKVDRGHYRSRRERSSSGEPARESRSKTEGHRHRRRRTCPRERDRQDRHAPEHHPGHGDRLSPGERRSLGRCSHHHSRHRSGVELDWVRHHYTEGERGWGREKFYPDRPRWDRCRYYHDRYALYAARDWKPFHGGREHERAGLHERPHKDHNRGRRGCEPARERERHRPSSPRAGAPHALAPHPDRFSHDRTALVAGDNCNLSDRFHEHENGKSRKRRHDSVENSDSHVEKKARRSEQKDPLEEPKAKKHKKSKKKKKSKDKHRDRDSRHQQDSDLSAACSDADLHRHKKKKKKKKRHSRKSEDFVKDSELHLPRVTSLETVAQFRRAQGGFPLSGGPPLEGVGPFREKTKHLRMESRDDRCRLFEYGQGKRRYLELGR
Method in brief: (§1)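 Average log2 ratios of fragment over vehicle were obtained by unpaired t-test from global-median-normalised Spectronaut label-free quantities. Proteins with ≥2 unique peptides were included. HEK293T lysate (495 µg per sample) was treated in triplicate with fragment at 200 µM or vehicle for 3 h, then with Biotin-Ahx-Ub-VS at 0.5 µM final for 1 h, and labelled DUBs were NeutrAvidin-enriched and run by diaPASEF LC-MS/MS.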

[2] = target: USP46 (UniProt P62068)
Chain of USP46 (P62068 whole entry): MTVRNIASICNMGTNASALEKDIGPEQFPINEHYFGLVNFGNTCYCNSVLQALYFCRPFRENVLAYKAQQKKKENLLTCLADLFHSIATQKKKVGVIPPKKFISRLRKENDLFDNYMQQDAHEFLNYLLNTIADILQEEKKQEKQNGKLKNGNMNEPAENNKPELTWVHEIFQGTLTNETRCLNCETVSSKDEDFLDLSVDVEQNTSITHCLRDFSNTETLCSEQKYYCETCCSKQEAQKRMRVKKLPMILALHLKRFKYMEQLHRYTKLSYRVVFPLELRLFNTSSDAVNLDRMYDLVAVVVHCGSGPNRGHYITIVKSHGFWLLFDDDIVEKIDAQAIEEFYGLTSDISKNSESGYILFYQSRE
Method in brief: as §1

[3] = target: T2, USP47 (UniProt Q96K76)
T2 sequence (whole entry): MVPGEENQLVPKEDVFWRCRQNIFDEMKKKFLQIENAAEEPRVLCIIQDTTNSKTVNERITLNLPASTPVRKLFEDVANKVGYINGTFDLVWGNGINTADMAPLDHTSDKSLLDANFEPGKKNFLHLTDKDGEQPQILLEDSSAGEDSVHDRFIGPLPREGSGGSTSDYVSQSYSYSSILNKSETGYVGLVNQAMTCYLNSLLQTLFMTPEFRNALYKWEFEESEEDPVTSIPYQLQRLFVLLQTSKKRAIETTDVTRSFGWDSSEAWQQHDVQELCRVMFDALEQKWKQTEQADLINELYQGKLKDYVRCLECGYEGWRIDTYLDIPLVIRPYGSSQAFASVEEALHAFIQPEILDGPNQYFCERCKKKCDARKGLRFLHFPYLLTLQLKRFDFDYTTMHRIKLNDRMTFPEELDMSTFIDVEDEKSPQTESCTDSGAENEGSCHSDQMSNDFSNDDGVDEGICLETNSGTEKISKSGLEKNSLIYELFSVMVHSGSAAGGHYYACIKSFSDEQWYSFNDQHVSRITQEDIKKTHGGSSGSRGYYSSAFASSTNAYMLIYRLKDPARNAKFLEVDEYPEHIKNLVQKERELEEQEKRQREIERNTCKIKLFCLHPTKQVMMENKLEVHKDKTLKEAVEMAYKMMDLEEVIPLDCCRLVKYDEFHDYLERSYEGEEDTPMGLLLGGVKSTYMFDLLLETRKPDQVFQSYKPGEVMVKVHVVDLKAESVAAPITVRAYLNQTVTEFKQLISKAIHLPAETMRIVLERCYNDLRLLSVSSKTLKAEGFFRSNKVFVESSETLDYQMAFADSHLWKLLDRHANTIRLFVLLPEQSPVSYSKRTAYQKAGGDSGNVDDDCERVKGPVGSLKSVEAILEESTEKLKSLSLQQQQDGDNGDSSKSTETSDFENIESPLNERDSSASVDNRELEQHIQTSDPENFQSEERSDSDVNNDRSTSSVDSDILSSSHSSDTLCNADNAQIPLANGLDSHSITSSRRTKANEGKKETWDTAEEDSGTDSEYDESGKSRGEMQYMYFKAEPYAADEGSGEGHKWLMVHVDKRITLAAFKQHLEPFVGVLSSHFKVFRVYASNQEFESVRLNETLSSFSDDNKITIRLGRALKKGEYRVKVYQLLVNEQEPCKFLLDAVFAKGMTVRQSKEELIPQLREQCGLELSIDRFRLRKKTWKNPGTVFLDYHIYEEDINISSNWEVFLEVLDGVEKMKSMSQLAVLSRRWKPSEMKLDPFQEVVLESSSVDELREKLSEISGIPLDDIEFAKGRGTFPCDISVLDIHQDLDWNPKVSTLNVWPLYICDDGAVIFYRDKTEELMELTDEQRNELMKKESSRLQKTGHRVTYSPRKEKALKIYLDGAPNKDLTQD
Method in brief: as §1

[4] = target: T3, USP48 (UniProt Q86UV5)
T3 sequence (whole entry): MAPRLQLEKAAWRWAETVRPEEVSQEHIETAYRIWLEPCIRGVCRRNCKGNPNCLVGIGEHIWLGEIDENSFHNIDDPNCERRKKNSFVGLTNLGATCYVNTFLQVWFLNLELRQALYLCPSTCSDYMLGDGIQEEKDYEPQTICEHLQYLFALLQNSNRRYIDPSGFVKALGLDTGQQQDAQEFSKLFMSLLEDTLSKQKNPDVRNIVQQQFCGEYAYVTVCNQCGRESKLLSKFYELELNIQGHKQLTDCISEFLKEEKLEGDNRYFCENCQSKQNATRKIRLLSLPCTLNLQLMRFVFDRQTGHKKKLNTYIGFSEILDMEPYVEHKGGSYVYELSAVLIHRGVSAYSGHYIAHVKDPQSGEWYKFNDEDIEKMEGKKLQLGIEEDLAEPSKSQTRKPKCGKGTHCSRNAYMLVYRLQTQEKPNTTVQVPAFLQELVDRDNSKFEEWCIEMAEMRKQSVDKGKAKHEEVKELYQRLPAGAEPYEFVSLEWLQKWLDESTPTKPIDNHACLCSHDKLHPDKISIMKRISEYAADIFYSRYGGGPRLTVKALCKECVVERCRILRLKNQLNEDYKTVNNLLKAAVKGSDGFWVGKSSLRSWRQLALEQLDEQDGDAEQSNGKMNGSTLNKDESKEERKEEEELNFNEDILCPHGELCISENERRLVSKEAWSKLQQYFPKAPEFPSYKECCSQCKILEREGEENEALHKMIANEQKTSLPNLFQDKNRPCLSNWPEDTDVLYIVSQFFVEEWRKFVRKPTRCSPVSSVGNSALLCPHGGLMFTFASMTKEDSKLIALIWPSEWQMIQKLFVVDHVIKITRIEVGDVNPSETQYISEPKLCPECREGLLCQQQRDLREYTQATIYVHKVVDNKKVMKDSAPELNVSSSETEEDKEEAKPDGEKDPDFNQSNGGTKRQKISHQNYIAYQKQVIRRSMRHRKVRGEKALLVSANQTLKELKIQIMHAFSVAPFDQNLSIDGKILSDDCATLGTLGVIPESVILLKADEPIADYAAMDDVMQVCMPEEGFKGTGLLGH
Method in brief: as §1

[5] = target: T4, USP5 (UniProt P45974)
T4 sequence (whole entry): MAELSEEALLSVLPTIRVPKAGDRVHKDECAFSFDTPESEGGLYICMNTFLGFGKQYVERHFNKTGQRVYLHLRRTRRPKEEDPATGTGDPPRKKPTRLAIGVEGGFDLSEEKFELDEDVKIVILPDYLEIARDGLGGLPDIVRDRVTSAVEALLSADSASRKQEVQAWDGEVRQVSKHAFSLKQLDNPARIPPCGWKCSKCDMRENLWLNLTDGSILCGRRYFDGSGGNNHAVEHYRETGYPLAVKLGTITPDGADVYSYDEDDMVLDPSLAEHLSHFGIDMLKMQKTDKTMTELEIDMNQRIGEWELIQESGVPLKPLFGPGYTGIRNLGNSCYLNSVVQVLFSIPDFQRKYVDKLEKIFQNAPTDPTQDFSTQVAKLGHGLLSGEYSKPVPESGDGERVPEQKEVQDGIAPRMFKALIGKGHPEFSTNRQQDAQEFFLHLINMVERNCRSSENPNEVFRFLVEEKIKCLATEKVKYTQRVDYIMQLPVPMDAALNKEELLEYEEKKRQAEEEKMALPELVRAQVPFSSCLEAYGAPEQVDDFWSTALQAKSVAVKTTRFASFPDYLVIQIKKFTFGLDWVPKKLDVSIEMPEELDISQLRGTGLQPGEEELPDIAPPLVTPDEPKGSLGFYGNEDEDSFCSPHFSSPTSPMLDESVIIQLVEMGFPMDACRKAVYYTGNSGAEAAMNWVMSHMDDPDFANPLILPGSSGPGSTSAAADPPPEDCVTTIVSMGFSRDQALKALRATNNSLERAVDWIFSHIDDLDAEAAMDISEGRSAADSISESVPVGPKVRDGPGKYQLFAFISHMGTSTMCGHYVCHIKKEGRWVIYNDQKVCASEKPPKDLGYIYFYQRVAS
Method in brief: as §1

[6] = target: USP54 (UniProt Q70EL1)
Chain of USP54 (Q70EL1 whole entry): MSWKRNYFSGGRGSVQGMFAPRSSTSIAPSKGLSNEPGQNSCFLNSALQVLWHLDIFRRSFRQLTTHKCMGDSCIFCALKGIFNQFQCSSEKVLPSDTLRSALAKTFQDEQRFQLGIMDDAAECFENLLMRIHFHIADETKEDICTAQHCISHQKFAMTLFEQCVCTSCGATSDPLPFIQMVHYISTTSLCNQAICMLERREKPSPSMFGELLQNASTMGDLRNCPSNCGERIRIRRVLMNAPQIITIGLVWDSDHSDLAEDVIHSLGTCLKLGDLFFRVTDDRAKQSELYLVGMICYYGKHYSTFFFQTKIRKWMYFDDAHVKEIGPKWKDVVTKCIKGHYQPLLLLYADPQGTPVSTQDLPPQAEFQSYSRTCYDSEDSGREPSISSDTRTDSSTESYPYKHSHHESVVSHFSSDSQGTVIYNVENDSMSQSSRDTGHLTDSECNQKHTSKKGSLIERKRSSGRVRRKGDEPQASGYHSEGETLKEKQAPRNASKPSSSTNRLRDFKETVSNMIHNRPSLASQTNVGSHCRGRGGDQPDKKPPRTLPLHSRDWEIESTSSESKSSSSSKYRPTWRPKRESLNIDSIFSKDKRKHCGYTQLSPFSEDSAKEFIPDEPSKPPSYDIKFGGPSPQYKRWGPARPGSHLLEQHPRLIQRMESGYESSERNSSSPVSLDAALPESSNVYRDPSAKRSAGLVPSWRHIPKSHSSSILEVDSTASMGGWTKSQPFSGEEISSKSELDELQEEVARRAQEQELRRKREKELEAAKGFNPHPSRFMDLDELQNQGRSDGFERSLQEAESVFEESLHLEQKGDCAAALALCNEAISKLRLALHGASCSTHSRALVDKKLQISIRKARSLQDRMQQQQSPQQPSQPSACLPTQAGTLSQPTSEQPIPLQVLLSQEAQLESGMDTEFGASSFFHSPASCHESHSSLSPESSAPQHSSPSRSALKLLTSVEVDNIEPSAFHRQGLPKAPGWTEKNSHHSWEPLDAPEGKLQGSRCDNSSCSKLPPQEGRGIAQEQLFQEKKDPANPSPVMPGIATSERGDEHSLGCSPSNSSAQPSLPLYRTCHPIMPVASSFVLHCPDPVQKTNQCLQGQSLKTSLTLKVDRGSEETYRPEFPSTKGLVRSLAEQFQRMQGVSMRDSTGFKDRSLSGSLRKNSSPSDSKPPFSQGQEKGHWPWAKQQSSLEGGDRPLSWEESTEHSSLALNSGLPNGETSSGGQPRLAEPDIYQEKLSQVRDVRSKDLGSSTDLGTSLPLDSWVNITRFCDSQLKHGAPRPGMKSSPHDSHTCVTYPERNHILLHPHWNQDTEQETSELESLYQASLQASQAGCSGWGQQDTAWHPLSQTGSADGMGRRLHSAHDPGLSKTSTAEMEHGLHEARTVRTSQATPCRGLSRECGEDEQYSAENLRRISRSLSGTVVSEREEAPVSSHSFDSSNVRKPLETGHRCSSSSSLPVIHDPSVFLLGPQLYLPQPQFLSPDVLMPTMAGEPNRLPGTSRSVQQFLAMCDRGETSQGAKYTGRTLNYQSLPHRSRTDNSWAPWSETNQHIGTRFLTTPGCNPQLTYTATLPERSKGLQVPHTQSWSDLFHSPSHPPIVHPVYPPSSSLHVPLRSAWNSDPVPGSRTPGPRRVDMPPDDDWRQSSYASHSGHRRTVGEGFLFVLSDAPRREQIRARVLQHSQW
Method in brief: as §1

[7] = target: USP7 (UniProt Q93009)
Chain of USP7 (Q93009 whole entry, looked up): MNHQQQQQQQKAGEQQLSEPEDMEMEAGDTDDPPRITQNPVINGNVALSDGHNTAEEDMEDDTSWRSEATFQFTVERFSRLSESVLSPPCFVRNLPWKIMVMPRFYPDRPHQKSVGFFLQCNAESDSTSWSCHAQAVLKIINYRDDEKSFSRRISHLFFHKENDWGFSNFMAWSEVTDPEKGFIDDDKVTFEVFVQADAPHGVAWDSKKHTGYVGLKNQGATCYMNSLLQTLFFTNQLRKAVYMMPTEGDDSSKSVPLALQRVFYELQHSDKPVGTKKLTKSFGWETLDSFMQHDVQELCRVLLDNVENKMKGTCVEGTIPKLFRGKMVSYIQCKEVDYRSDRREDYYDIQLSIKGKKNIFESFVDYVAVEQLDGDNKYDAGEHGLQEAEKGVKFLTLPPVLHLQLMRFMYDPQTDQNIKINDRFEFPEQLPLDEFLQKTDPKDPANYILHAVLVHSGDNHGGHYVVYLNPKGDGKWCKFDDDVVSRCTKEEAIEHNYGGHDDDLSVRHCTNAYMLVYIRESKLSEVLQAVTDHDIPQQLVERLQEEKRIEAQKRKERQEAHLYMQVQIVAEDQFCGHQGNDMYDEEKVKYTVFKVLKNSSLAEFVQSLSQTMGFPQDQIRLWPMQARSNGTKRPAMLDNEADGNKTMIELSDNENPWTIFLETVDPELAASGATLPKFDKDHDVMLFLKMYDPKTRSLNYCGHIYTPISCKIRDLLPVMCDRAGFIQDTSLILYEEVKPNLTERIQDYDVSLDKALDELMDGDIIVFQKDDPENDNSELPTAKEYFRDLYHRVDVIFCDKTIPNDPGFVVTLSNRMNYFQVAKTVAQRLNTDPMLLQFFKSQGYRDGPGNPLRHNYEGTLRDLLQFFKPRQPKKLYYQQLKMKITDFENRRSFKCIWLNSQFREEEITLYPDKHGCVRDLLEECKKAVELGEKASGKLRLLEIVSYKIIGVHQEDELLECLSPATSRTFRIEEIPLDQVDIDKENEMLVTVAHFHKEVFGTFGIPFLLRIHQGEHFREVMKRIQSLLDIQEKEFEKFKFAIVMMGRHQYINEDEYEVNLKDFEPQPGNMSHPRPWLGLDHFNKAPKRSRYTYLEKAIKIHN
Method in brief: as §1

[8] = target: T5, USP8 (UniProt P40818)
T5 sequence (whole entry): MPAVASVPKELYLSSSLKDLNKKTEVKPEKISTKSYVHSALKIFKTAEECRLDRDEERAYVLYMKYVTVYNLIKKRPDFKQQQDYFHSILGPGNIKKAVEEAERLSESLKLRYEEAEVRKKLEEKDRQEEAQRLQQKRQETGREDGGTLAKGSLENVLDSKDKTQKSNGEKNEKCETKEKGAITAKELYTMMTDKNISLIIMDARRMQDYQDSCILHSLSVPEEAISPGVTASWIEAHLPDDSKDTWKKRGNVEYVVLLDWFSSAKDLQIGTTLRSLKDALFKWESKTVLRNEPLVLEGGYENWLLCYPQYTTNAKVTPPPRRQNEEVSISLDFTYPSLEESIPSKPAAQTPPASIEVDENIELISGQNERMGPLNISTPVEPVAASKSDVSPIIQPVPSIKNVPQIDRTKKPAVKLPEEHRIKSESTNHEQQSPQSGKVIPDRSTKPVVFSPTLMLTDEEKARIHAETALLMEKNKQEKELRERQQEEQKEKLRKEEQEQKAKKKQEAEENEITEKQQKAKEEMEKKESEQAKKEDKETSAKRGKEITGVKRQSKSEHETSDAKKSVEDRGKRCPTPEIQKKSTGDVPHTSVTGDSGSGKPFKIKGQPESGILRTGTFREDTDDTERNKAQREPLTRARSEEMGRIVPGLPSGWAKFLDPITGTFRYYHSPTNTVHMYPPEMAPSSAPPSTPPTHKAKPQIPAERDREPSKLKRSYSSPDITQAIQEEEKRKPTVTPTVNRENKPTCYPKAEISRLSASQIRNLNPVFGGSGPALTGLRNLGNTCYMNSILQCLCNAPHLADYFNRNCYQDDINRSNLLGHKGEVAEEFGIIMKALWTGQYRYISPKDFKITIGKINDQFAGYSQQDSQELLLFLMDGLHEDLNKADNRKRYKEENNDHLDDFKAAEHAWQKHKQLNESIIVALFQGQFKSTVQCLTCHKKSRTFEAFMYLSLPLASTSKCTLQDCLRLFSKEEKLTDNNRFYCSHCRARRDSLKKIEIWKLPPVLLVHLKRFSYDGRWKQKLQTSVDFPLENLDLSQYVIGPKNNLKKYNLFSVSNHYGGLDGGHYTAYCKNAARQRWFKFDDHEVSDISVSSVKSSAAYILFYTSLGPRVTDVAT
Method in brief: as §1

[9] = target: USP9X (UniProt Q93008)
Method in brief: as §1

[10] = target: UniProt O00487
Chain of UniProt O00487 (O00487 whole entry): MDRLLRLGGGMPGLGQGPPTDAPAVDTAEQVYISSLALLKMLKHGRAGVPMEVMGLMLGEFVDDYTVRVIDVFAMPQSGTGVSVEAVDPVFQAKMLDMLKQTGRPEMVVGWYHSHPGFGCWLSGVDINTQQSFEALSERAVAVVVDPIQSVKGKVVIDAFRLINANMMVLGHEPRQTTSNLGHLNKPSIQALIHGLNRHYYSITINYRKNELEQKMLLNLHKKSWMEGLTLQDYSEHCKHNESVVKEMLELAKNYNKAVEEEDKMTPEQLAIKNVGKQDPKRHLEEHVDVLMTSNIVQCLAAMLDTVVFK
Method in brief: as §1

Measured: log2 ratio of Biotin-Ahx-Ub-VS probe labelling

Cl.O=C(CCl)NC1(c2ncccn2)CCC1
inactive: [1] 0.259 | [2] 0.267 | [3] -0.186 | [4] -0.0959 | [5] -0.174 | [6] -0.292 | [7] -0.0088 | [8] -0.47 | [9] 0.117 | [10] 0.0465
